Sampled rows, rich in hits. Any-hit rate of the full collection: about 12%.
L major viab = Leishmania major promastigote growth inhibition; Leishmania major promastigotes, resazurin fluorescence viability; inhibition, % at 10 µM; 9% of 200,000 active; AID 1063; in the data active = inhibition above about 50%;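 also: promastigotes grown with compound for 44 hours at 28 °C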
WT yeast gro inh = growth inhibition of WT yeast, mitochondrial fusion screen; mitochondrial fusion phenotypic screen, WT strain; AID 1362; inhibition, % at 10 µM; 2.1% of 190,000 active; in the data active = inhibition above about 58%; tested in S. cerevisiae
Calpain2 inh = blocks pig calpain II enzyme activity; purified calpain II, fluorogenic peptide substrate, 30 min; inhibition, % at 16 µM; 0.37% of 220,000 active; AID 1236;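 active = inhibition above about 50%, limit read from the data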
Cl transport mod = modulates chloride dependent transport by human KCC2. AID 1456. Q9H2X9. KCC2 cells, thallium flux FluoZin-2 fluorescence. 2.2% of 190,000 active. B-score of Tl+ flux slope (higher = more flux/activation; lower = inhibition) at 10 µM;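 active = thallium flux slope and its plate-corrected score both differing from the plate sample mean at a set confidence after two filtering rounds, in either direction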;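 also: slope of fluorescence scaled to starting intensity during 10 to 20 s after thallium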
ROMK mod = human ROMK K+ channel modulation, primary screen; P48048; Tet-inducible ROMK, thallium flux fluorescence; actives lie on both sides; B-score at 10 µM; 2% of 130,000 active;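 active = signal ratio slope over the read window, or its plate-corrected B-score, at least 3 SD from the plate mean, either direction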;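 also: B-score of the F/F0 ratio slope over 7 to 12 s after thallium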
* marks the source's active call; other numbers are inactive results; . = not tested or not shown.

SMILES	L major viab	WT yeast gro inh	Calpain2 inh	Cl transport mod	ROMK mod
c1ccc2nc3c(cc2c1)CCCCCC3	10	-3	2	.	0.039
CN(Cc1ccc(O)cc1)C1CCCCC1	93*	12	-8	.	-0.085
O=C(CNC(=O)c1ccccc1)N/N=C/c1ccc([N+](=O)[O-])s1	100*	-3	2	0.0097	-1.1
COc1cc(CNC2CCCC2)cc(Cl)c1OCc1ccc(F)cc1	101*	37	-32	.	.
Cc1ccnc(NS(=O)(=O)c2ccc(N)cc2)n1	-2	2	13	0.25	.
CCc1ccc(OCCNC(=O)c2cccs2)cc1	18	.	27	.	1.1
Cc1ccc(-c2noc(CSc3nnc(Cc4ccccc4)n3-c3ccc(Cl)cc3)n2)cc1	20	53	14	.	.
COCCCNCCOc1cc(C(C)C)ccc1C	91*	-1	17	.	.
CCN(CCn1cccn1)C(=O)c1cc(COc2c(F)cccc2F)on1	-10	-19	-38	-1.5	0.21
Cc1ccc(Nc2nc(NCc3ccco3)c3ccccc3n2)cc1	101*	94*	-66	0.97	-0.23
CN(C)C(=S)NC(C)(C)C	.	.	12	-2.5	.
CCOc1ccccc1C(=O)N(Cc1ccccc1)Cc1cc2cc3c(cc2[nH]c1=O)OCCO3	45	.	.	-2.5	0.28
COCCN(C(=O)CSc1nnc(-c2ccccc2F)n1C)c1c(N)n(Cc2ccccc2)c(=O)[nH]c1=O	-6	4	-23	-0.044	0.94
COC(CNC(=O)c1ccc(N2CCc3ccccc32)c([N+](=O)[O-])c1)OC	96*	-25	6	0.36	-1
COc1ccc(CC2(CO)CCN(Cc3cnc(-c4ccccc4C)nc3)CC2)cc1	-5	-5	-35	0.6	-0.86
Fc1cccc(Cc2noc(CN3CCSCC3)n2)c1	-5	-6	34	-0.36	0.97
CCCc1nc2oc3c(NCCN(C)C)ncnc3c2c2c1CCCC2	101*	-1	-53	-1.2	.
O=C(Cn1c(=O)oc2cc(S(=O)(=O)N3CCCC3)ccc21)N1CCN(c2ccccc2)CC1	100*	-9	1	.	.
CCOc1ccccc1Nc1nnc(Cc2ccccc2Cl)c(=O)[nH]1	5	2	63*	1.7	.
O=C1CCCC2=C1C(O)(C(F)(F)F)C(=O)N2Cc1ccccc1 (stereo not given)	61*	-3	6	0.077	.
CCCC(=O)Nc1cccc(-c2nc3ccccc3o2)c1	8	-5	5	.	.
COc1ccccc1N1CCN(C(=O)c2ccc(S(=O)(=O)N3CCCC3)cc2)CC1	63*	-15	-33	-0.45	.
FC(F)(F)c1nc(-c2cccs2)ncc1-c1nnnn1-c1ccc(Cl)cc1	2	77*	9	0.36	.
CC1CCCN(CC(O)COc2ccc(Cl)cc2)C1 (stereo not given)	91*	-21	-9	.	.
O=S(=O)(Nc1ccc(O)c(CN2CCCCC2)c1)c1ccccc1	99*	8	8	0.75	-1.2
SMILES	L major viab	WT yeast gro inh	Calpain2 inh	Cl transport mod	ROMK mod
Cc1ccnc(NC(=S)NC(=O)c2cccs2)c1	-2	20	7	26*	0.47
COc1ccc(NS(=O)(=O)c2ccc3oc(Nc4ccc5c(c4)OCCO5)nc3c2)cc1	93*	73*	11	.	0.18
Cc1c(NC(=S)NC(=O)c2cc3ccccc3o2)c(=O)n(-c2ccccc2)n1C	53*	-7	19	-1.7	0.54
c1nc(Nc2ccc(N3CCOCC3)cc2)c2ccsc2n1	.	.	9	.	.
CCCC/C(O)=C1\C(=O)CC(C)(C)CC1=Nc1ccc(N)cc1	3	-8	-2	-1.5	-0.1
COc1ccccc1C1=NN(C2=NN=C(N)Cc3ncnn32)C(O)(C(F)(F)F)C1 (stereo not given)	-1	11	-177	-0.049	1.1
CCOC(=O)CN1N=C(/C=C/c2ccc(OC)cc2)CCC1=O	-6	11	13	0.042	.
O=C(Cn1nnc(-c2cccs2)n1)N1c2ccccc2Sc2ccc(C(F)(F)F)cc21	36	-16	-14	1.4	.
c1ccc(Cn2c(-c3ccccc3)nc3nc4ccccc4nc32)cc1	84*	8	-123	-0.38	-0.82
CCOc1ccc(OCCCCNC(C)(C)C)cc1	98*	4	-4	0.27	-0.23
O=S(=O)(Nc1cccc(-c2nc3cccnc3s2)c1)c1ccc2c(c1)OCCO2	8	68*	-41	0.064	.
O=S(=O)(c1ccc(N2CCN(Cc3ccc4c(c3)OCO4)CC2)nc1)N1CCOCC1	93*	5	10	0.48	0.54
O=C(c1csc(Nc2ccccc2Cl)n1)N1CCCC1	11	69*	0	.	-0.25
CCOC(=O)C1(CCCc2ccccc2)CCN(Cc2cn(CC)nc2C)CC1	84*	6	7	.	-2.1
O=C(NCc1ccccc1)c1cc(-c2cccc(O)c2)on1	-6	-8	20	-0.42	.
Cc1ccc2c(c1)C(c1ccc(F)cc1)N(C(=O)C1CC1)CC(=O)N2 (stereo not given)	5	-1	-7	-0.33	.
COC(=O)c1ccc(NC(=S)NC2c3ccccc3CC2O)cc1 (stereo not given)	14	18	38	0.23	-0.8
CCOC(=O)CSc1nc(C)nc2c1sc1nc(C)c(C(C)=O)c(-c3ccc(OC)cc3)c12	85*	4	-2	-0.68	-0.9
OCCN1CCN(CC(O)COCc2ccc3c(c2)OCO3)CC1 (stereo not given)	-4	-6	10	0.0076	.
O=C(O)CCCCCNc1ccc2nsnc2c1[N+](=O)[O-]	0	-5	-5	0.22	.
CN1CCN(c2ccc(Cl)cc2NC(=O)C2COc3ccccc3O2)CC1 (stereo not given)	99*	23	-18	-1.4	.
COC(=O)N/N=C/C1=CCC2CC1C2(C)C (stereo not given)	58*	22	16	0.055	-0.84
CCC(=Nc1ccccc1OC)C1=C(O)CC(c2ccccc2)CC1=O (stereo not given)	53*	9	-11	-1.7	2.2
C=CCN(CC(=O)NC1CCS(=O)(=O)C1)S(=O)(=O)c1ccccc1C(F)(F)F (stereo not given)	-6	4	5	0.28	1.9
CCOc1ccc(C(=O)OC2CCN(C)CC2)cc1	100*	-17	-21	1.2	0.2
CCCN1C(=O)/C(=N\OCC(=O)NC23CC4CC(CC(C4)C2)C3)c2ccccc21	33	28	18	0.079	.
CC(=O)N1CCc2cc(Br)cc(S(=O)(=O)CCC(=O)N3CCN(c4ccccn4)CC3)c21	-10	-22	-32	-0.84	0.08
COc1ccc(-c2nc3ccccc3c(C(=O)Nc3ccc(S(=O)(=O)Nc4cc(C)on4)cc3)c2C)cc1	-2	-10	-89	0.082	4.2*

Source: PubChem
